# HIF-2a block: HIF-2a reporter inhibitors, primary screen, luminescence, 786-0 RCC cells. 786-0 RCC cells HIF-2a reporter, luciferase luminescence, overnight. inhibition, % at 18.8 µM. 0.72% of 360,000 active. AID 624352, 2012;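 active means inhibition of the luminescence signal of 40% or more relative to plate controls, in a single-dose primary screen at 18.75 µM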
# CF NFkB block: inhibitors of PAF-induced NF-kB signaling, primary screen, cell-based, GFP fluorescence, uHTS; inhibition, % at 5 µM; 0.86% of 360,000 active; AID 588850, 2011; KKLEB NF-kB-GFP reporter, GFP fluorescence overnight;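 active means at least 50% inhibition at 5 µM, scaled per plate between neutral and stimulator controls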;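 further: PAF is a Pseudomonas aeruginosa culture filtrate used as stimulus; plate controls were PAF-stimulated DMSO wells for no effect and unstimulated DMSO wells for full effect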
# TWEAK Fn14 block: inhibitors of TWEAK-Fn14 signaling, primary screen, luciferase reporter cells, uHTS | TWEAK-stimulated Fn14 reporter cells, luciferase luminescence, 8 h | inhibition, % at 10 µM | 2% of 360,000 active | AID 1159606, 2016; in the data active means inhibition above about 50%
# iPSC survival up: enhancers of single-cell hiPSC survival, primary screen, ATPlite luminescence; 100% = ROCK inhibitor wells, 0% = DMSO; survival enhancement, % at 20 µM; 0.044% of 360,000 active; in the data active means survival enhancement above about 18%;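 further: cells exposed to compounds for 16 hours before the ATP read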
# KKLEB cytotox: cytotoxicity in KKLEB CF airway cells, primary screen, cytotoxicity control for CF NF-kB inhibitor project, cell-based, uHTS, fluorescence assay plates | KKLEB CF airway cells viability, ATPlite luminescence, overnight; active compounds read low; cells stimulated with P. aeruginosa culture filtrate | activity change (cytotoxicity), % at 5 µM | 0.36% of 360,000 active | AID 602141, 2011;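 active means corrected activity change at or below -50% at 5 µM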
# LGR2 inh: inhibitors of bursicon-induced LGR2 CRE-luciferase signal, primary screen, cell-based, HEK293, CRE-luciferase reporter, bursicon stimulation; 0.35% of 380,000 active; AID 720647, 2013; bursicon-stimulated, 4 h; inhibition, % at 9.99 µM;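 active means drop in luminescence signal, shown as inhibition above about 50% in the replicate tests, limit read from the data, passing the limit was not always enough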;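 further: agonist challenge used bursicon conditioned medium at about half maximal strength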
# Active calls of the source: *; . = no result shown. An excerpt weighted towards active compounds, which were near 2.3% of everything screened.
SMILES,HIF-2a block,CF NFkB block,TWEAK Fn14 block,iPSC survival up,KKLEB cytotox,LGR2 inh
CCOc1ccc(N=C(C)C2=C(O)c3ccccc3C2=O)cc1,-220,-10,8,0,-14,.
Cc1nc(NCCc2ccccc2)c2oc3ccccc3c2n1,-33,9,52*,0,-7,.
Cc1ccc(NC2=C(N3CCCCC3)C(=O)c3ccccc3C2=O)cc1,-154,-2,64*,-3,-2,-15
COc1ccccc1/C=C1\SC(=S)N(CCC(=O)NNC(=O)c2ccccc2OC)C1=O,44*,-10,46,-1,0,-5
CCC(=O)N[C@@H]1CC[C@@H](CC(=O)NCc2ccc(OC)cc2)O[C@@H]1CO,.,.,.,.,.,14
CC(=O)c1ccc(Nc2cc(C)nc3ccc(C)cc23)cc1,30,-6,-12,-3,0,62*
O=C(C[C@H]1CC[C@H]2[C@@H](COC[C@@H](O)CN2Cc2cc(F)ccc2F)O1)N1CCc2ccccc2C1,.,.,.,.,.,-13
CCOC(=O)C(=NC1CCCCC1)NNc1cccc(C(F)(F)F)c1,7,-12,-6,-2,-7,-4
O=C(NCC1CC1)[C@@H]1[C@@H](CO)[C@@H]2Cn3c(cccc3=O)[C@H]1N2C(=O)c1cccnc1,.,.,.,.,.,-19
COc1ccc(-c2nc(N)ncc2-c2ccccc2)c(O)c1,14,7,5,1,2,-17
O=C(Nc1ccc(N2CCN(C(=O)c3ccccc3)CC2)cc1)c1ccc(Br)o1,-40,-2,-10,0,6,.
O=C(Nc1cnn(C23CC4CC(CC(C4)C2)C3)c1)c1cnn2c(C(F)(F)F)cc(-c3ccco3)nc12,2,16,96*,2,-25,79*
O=C(Nc1cccc([N+](=O)[O-])c1)c1ccncc1,12,6,12,0,12,8
Cc1ccc([N+](=O)[O-])cc1N=Nc1c(C)[nH]n(C(N)=S)c1=O,6,-12,-4,0,5,-16
CCN(CC)CCN(C(=O)CCS(=O)(=O)c1ccccc1)c1nc2cc(C)cc(C)c2s1,21,43,1,0,-17,8
CCC(=O)Nc1ccc2c(c1)OC[C@H](C)N(Cc1nccs1)C[C@@H](C)[C@@H](OC)CN(C)C2=O,.,.,.,.,.,-18
CCc1nc(N)nc(N)c1-c1ccc(N(C)Cc2ccccc2)c([N+](=O)[O-])c1,25,4,68*,-1,2,22
COc1cc(NC(=O)c2ccc(-c3ccnn3C)c3ccoc23)cc(OC)c1OC,-194,-7,11,-3,-10,-7
COc1ccc(C(C(=O)NCC2CCCO2)N(Cc2ccco2)C(=O)c2snc(C(N)=O)c2N)cc1OC (configuration not stated),14,24,52*,0,-12,19
N#Cc1cnn(CC2CCCCC2)c1N,17,6,61*,5,7,.
Cc1ccccc1NC(=O)N1CCCC(c2nc(-c3ccc(C(C)C)cc3)no2)C1 (configuration not stated),-27,-10,55*,-2,5,.
CC(=O)OCC(=O)[C@@]1(O)CC[C@H]2[C@@H]3CCC4=CC(=O)C=C[C@]4(C)[C@H]3C(=O)C[C@@]21C,-147,19,-11,0,18,-3
COc1ccc(/C(C)=N/OCC(=O)N=Nc2c(O)[nH]c3ccc(Br)cc23)cc1,-10,47,9,2,-53*,2
CC/C(=N/Nc1cccc(C)c1)c1cnnc(SC)n1,9,55*,-52,0,-52*,11
COc1cc(/C=N/NC(=Nc2ccc(C)cc2)c2nc3ccccc3s2)ccc1O,73*,-16,107*,-4,-12,.
SMILES,HIF-2a block,CF NFkB block,TWEAK Fn14 block,iPSC survival up,KKLEB cytotox,LGR2 inh
COc1ccc(NC(=O)N(C)C[C@H]2Oc3c(NS(=O)(=O)c4ccc(F)cc4)cccc3C(=O)N([C@@H](C)CO)C[C@H]2C)cc1,.,.,.,.,.,-6
O=[N+]([O-])c1ccc(-c2cnc3ccccc3n2)cc1,-225,-16,-11,-1,-1,.
C#CCOC(=O)c1ccccc1C(=O)OCC#C,11,5,-4,3,4,12
COCC#Cc1ccc2c(c1)O[C@H](CN(C)Cc1ccccn1)[C@H](C)CN([C@@H](C)CO)S2(=O)=O,.,.,.,.,.,-6
O=C1C(=O)N(CCN2CCOCC2)C(c2ccccn2)/C1=C(/O)c1ccc(F)cc1 (configuration not stated),1,1,-2,-2,3,.
COc1ccc(S(=O)(=O)Nc2ccc3c(c2)[C@@H]2C[C@H](CC(=O)NCC4CC4)O[C@H](CO)[C@@H]2O3)cc1,.,.,.,.,.,1
CC(C)Cc1nc2sc3c(NCc4ccco4)ncnc3c2c2c1COC(C)(C)C2,17,33,52*,0,-38,.
CS(=O)(=O)N(CC(=O)N1CCN(c2cccc(Cl)c2)CC1)C1CCCCC1,2,15,67*,-2,-15,.
O=C(CN1CCC(n2nnc3cc(C(F)(F)F)ccc32)CC1)Nc1ccc2c(c1)OCCO2,28,-14,75*,-2,-4,.
COc1ccc2[nH]c3c(c2c1)CCN1C(=O)N([C@@H](C)C(=O)NCc2ccc(C)cc2)C(=O)[C@]31C,12,-10,0,0,4,86*
Cc1ccnc2nc(C(=O)Nc3nc4ccccc4s3)nn12,-83,-17,67*,-1,2,18
C[C@@H]1CN([C@@H](C)CO)C(=O)c2cc(N(C)C)ccc2O[C@@H](C)CCCCO[C@H]1CN(C)C,.,.,.,.,.,13
Cn1c(N)c(C(=O)CSc2nn(-c3ccc(F)cc3)c(=S)s2)c(=O)n(C)c1=O,3,10,60*,0,6,-4
O=C(CCCN1C(=O)/C(=C/c2ccccc2Cl)SC1=S)Nc1ccccn1,79*,12,82*,-1,-7,3
Cc1ccc(S(=O)(=O)N(C)C[C@H]2OCCCC[C@H](C)Oc3ccc(NC(=O)C4CCCCC4)cc3C(=O)N([C@@H](C)CO)C[C@@H]2C)cc1,.,.,.,.,.,-21
C[C@H](CO)N1C[C@H](C)[C@H](CN(C)S(=O)(=O)c2ccc(F)cc2)OCCCC[C@H](C)Oc2ccc(NS(=O)(=O)c3cccs3)cc2C1=O,.,.,.,.,.,17
O=C(Cc1ccncc1)NCC[C@H]1CC[C@H](NC(=O)Nc2ccc(F)cc2)[C@H](CO)O1,.,.,.,.,.,11
